CtBP-E1A blk: CtBP/E1A binding inhibition; activity change, % (concentration not given with the values); AlphaScreen GST-E1A/His-CtBP binding, 1536-well; stronger effect = lower value; 340,000 tested, 0.49% active; in the data active = activity change below about -65%; inconclusive = mostly about -30% to -63%
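In 5 uL wells, 23 nL compound meets equimolar GST-E1A and His-CtBP (5X stock 125 nM each) for 2 h, 37 °C. Beads (5X, 50 ug/mL) then 1 h, 37 °C, dark.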
TrxR1 substrate: rat thioredoxin reductase 1 substrate activity; 390,000 tested, 0.01% active; AID 588456; O89049; Potency, µM (highest dose often 114 µM), without a hit: at the top dose activity change, negative = substrate turnover; purified TrxR1 substrate turnover, NADPH consumption readout; note: potency is the fitted concentration of half-maximal effect; nearly all actives have a fitted effect of over 50% in size
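Rat TrxR1, dispensed at 90 nM, was prereduced with 400 uM NADPH (final) for 5 min at ~22 deg C, then incubated with compound 15 min before 400 uM selenite. A first-read NADPH fluorescence drop versus no-compound background flagged substrates.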
Eya2 phos inh: Eya2 (human) phosphatase inhibition; O00167; recombinant Eya2, OMFP fluorescence dephosphorylation (OMFP is methylfluorescein phosphate); Potency, µM (doses to about 76.9 µM), without a hit: at the highest dose activity, negative = inhibition, hits mostly inhibitors; 330,000 tested, 0.006% active; note: potency is the fitted concentration of half-maximal effect
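Eya2 (0.2 uM) preincubated 10 min at ambient with compound, then OMFP substrate added at 50 uM; 10 min reaction in 50 mM HEPES pH 7.5, 50 mM NaCl, 5 uM MgCl2, 0.05% BSA, 1 mM DTT. Fluorescence read at Ex 485/Em 525 nm.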
Six1-Eya2 inh: Six1/Eya2 interaction inhibition | Q15475+O00167 | AID 651725 | AlphaScreen GST-Six1/His-Eya2 binding, biochemical; stronger effect = lower value | 360,000 tested, 0.56% active | activity change, % (concentration not given with the values); in the data active = activity change below about -65%; inconclusive = mostly about -30% to -63%
Target sequence (O00167 whole entry, looked up): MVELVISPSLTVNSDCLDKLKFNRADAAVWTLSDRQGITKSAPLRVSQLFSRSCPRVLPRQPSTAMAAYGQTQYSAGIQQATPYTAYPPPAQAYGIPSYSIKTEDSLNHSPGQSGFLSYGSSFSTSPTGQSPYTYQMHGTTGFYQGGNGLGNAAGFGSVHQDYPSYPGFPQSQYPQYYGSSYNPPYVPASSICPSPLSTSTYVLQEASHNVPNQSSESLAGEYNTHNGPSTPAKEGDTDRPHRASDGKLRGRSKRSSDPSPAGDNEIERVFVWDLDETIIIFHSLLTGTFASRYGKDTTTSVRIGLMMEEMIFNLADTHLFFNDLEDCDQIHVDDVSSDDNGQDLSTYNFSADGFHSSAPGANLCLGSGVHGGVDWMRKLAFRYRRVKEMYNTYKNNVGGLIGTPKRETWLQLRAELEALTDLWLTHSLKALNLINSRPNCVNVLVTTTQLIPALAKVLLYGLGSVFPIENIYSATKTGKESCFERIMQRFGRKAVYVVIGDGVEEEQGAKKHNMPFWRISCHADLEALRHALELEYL
Target sequence (Q15475 whole entry, looked up): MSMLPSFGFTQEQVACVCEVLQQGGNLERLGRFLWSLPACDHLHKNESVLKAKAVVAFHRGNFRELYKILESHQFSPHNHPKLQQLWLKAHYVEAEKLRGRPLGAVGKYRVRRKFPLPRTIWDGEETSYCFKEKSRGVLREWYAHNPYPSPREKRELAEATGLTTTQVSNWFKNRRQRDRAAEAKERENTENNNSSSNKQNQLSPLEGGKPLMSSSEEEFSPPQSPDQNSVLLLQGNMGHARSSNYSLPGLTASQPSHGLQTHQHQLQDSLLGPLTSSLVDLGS
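AlphaScreen luminescence read after one hour at 37 °C in darkness. Pin-transferred compounds met GST-Six1 and His-Eya2 protein (5X stock 250 nM/500 nM) plus glutathione donor and Ni-chelate acceptor beads (5X, 50 ug/mL).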
GALK inh: inhibitors of human galactokinase; P51570; 270,000 tested, 0.007% active; Potency, µM (doses to about 57.5 µM), without a hit: at the top dose activity change, negative = inhibition, hits mostly inhibitors; Purified GALK, Kinase-Glo residual ATP luminescence; AID 1868; note: potency is the fitted concentration of half-maximal effect
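GALK at 5 nM final was combined with compound, 35 uM ATP and 100 uM galactose in HEPES pH8.0 with MgCl2 and DTT. The reaction ran one hour at room temperature before luminescent ATP detection.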
rTrxR1 inhibitor: blocks rat thioredoxin reductase 1; O89049; recombinant rTrxR1, NADPH fluorescence consumption, selenite substrate; Potency, µM (highest dose often 114 µM), inactives show at the top dose activity change, negative = inhibition, hits mostly inhibitors; 390,000 tested, 1% active; AID 588453; note: potency is the fitted concentration of half-maximal effect; nearly all actives have a fitted effect of over 65% in size
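Rat TrxR1 (90 nM in the dispensed reagent) was pre-reduced with 400 uM NADPH for 5 min at room temperature, then incubated with compound for 15 min. After 400 uM selenite was added, NADPH fluorescence (Ex 340/Em 450 nm) was followed for 8 min.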
An asterisk follows results filed as active; ? = inconclusive; . = not tested or not shown; [ ] = another dose, or the depositor's remark. An excerpt weighted towards active compounds, which were near 1.5% of everything screened. Unless noted, calls come from the whole dose curve; as a rule, active = well fitted curve in the direction sought with a large enough effect; inconclusive = small, poorly fitted or top-dose-only effect, or another doubt; inactive = no such curve, though single readings can be large; an effect the other way counts as inactive or inconclusive. % is set by controls: 0 for no effect and ±100 for the full control effect.

SMILES	CtBP-E1A blk	TrxR1 substrate	Eya2 phos inh	Six1-Eya2 inh	GALK inh	rTrxR1 inhibitor
O=C(OCc1ccco1)c1ccc(S(=O)(=O)N2CCCCC2)cc1	8	2%[57.1 µM]	5%	-6	-1%	18µM*
CCN(Cc1ccncc1)Cc1c(O)ccc2ccccc12	-19	12%[57.1 µM]	9%	6	9%	5µM*
O=C(NNC(=O)c1cccs1)c1ccccn1	?	.	.	-74*	.	.
Cc1nc2c(=O)[nH]c(=S)[nH]c2[nH]c1=O	-18	26%	.	-66*	.	?
O=C(Oc1cccc2cccnc12)c1ccco1	?	-1%	-4%	?	2%	2%
O=C(Nc1cc(-c2nc3cc(Cl)ccc3o2)ccc1Cl)c1cc2ccccc2o1	.	-3%[11.4 µM]	.	.	.	13%
CCOC(=O)c1c(NC(=S)NC)sc2c1CC(C)(C)SC2	-2	2%	2%	-1	0%	11µM*
Cc1ccccc1CS(=O)(=O)c1nnc([C@H](Cc2ccccc2)NC(=O)OC(C)(C)C)o1	-4	0%	-3%	4	1%	0.63µM*
Cn1c2ccccc2c2nnc(SCC(=O)Nc3cccc(C(=O)O)c3)nc21	?	0%	3%	-67*	-7%	13%
COC/C=C/C1=CC2=CC(=O)C(C)(OC(=O)c3ccco3)C(=O)C2=CO1 (stereo not given)	.	.	-4%	.	-1%	.
COc1ccc(CCNC(=O)C2COc3ccccc3C2)cc1OC (stereo not given)	.	-5%[57.1 µM]	.	.	.	4%[57.1 µM]
CCOC(=O)Cn1c(=N)n(Cc2ccc(C(C)(C)C)cc2)c2ccccc21	.	-4%	.	.	.	-27%
CN(C)S(=O)(=O)c1ccc(C(=O)Nc2cccnc2)cc1	-1	-13%	-4%	-2	-4%	6%[57.1 µM]
COc1ccc(C(=O)NCC23C=CC(O2)C2C(=O)N(Cc4ccccc4)C(=O)C23)cc1 (stereo not given)	9	-1%	-3%[15.4 µM]	4	2%	25µM*
Cc1ccc(Cl)cc1NC(=O)C1COc2ccccc2O1 (stereo not given)	16	5%[57.1 µM]	-2%	9	0%	4%[57.1 µM]
O=C(Nc1ccccc1)c1nn(-c2ccccc2)c(=O)cc1C(F)(F)F	-3	-3%	8%	-3	0%	18%[57.1 µM]
O=C(NC(=S)Nc1cccc2cc(O)ccc12)c1ccco1	-13	-11%	7%	-7	-7%	79µM*
Nc1nc(-c2ccccc2)c(N=Nc2cccc3ccccc23)s1	-93*	-7%	-17%	-78*	.	-10%
Cc1ccc(C(=O)NN2C(=O)/C(=C/c3cccn3C)SC2=S)cc1	?	-13%[57.1 µM]	-1%	-69*	-4%	-19%[57.1 µM]
COC(=O)c1ccc2c(c1)C(C)(C)C(/C=C/c1ccccc1O)=[N+]2C	-6	58%	-5%	-7	-1%	79µM*
Cc1c(/C=N/NC(=O)c2cccnc2)c2ccccn2c1C(=O)c1ccc(F)cc1	.	.	-4%	.	2%	.
CCCCN(C)c1nc(-c2ccco2)c2c(c1C#N)CC(C)(C)OC2	0	-4%	0%	47	1%	3.5µM*
Cc1cc(C(Br)(Br)Br)nc2ccccc12	.	5%	.	.	.	3.2µM*
O=C1C(Nc2ccccc2)=C/C(=N/S(=O)(=O)c2cccs2)c2ccccc21	?	-15%	-7%	-86*	3%	-35%
Cc1ccc(NC(=O)Cn2c(=O)n(Cc3ccccc3)c(=O)c3c(C)c(C)sc32)c(C)c1	.	3%	.	.	.	27%
SMILES	CtBP-E1A blk	TrxR1 substrate	Eya2 phos inh	Six1-Eya2 inh	GALK inh	rTrxR1 inhibitor
COc1ccc(OC)c(CNS(=O)(=O)c2ccc(-c3coc(C)n3)cc2)c1	.	1%[57.1 µM]	.	.	.	19%[57.1 µM]
CCOc1ccc(C(NC(C)=O)c2ccc(OC)c(OC)c2)cc1 (stereo not given)	3	1%[57.1 µM]	-9%	-1	1%	17%[57.1 µM]
CCC1Oc2ccc(C)cc2N(CC(=O)N(Cc2ccc(C)o2)C2CCCC2)C1=O (stereo not given)	0	-1%	-21%	-12	-3%	25µM*
COCCNC(=O)c1ccc2c(=O)n(CCc3ccccc3)c(SCC(=O)CC(=O)OC)nc2c1	.	3%[57.1 µM]	.	.	.	5%[57.1 µM]
COC(=O)CSc1ncnc2c1sc1nc(-c3ccco3)c3c(c12)CC(C)(C)OC3	.	.	-10%	.	-1%	.
Cc1cc2nn(-c3ccccc3)nc2cc1NC(=O)COc1ccc(Cl)cc1	.	2%	.	.	.	13%
C(C#CCCCCCCCCC[n+]1ccccc1)#CCCCCCCCCC[n+]1ccccc1	-6	0%	7%	9	11%	56µM*

Compound activity as filed in PubChem BioAssay.
